# Measured values reported in PubChem BioAssay (NCATS).
# Results filed as inconclusive are left out. Values without a mark were called inactive. Calls of active or inactive are those of the source. The call rests on the fitted dose curve; in most records, active means well fitted inhibition curve with a large enough effect; inconclusive means small, poorly fitted or top-dose-only effect; inactive means flat fitted curve, though single readings scatter.
# Legend:
# Assay in all cases: Cytotoxic Profiling of Annotated Libraries Using Quantitative High-Throughput Screening (AID 1296008); further: nearly all actives have a fitted effect of over 60% in size
# Settings in all cases: Five cell lines viability, CellTiter-Glo ATP luminescence, 48-72 h; max response: stronger effect = lower value
# [1] = test system: CRL-7250
# Outline: (§1)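 Compounds were pin-transferred onto cells and incubated 48 or 72 hr at 37 degree Celsius, 95% humidity. CellTiter-Glo was added, plates sat 10 min at room temperature, then ATP-coupled luminescence was imaged as the viability read-out.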
# [2] = test system: HaCat
# Outline: as §1
# [3] = test system: HEK293
# Outline: as §1
# [4] = test system: KB-3-1
# Outline: as §1
# On the % scale 0 is the no-effect control and ±100 the full control effect; potency means the concentration at half of the fitted maximal effect.
smiles,measurement,setting,value
Cc1nc(C2CCCCC2)c(-c2ccc(S(N)(=O)=O)c(F)c2)o1,max response,[1],-4.52%
same,outcome,[2],inactive
O=C(O)Cc1ccccc1Oc1ccc(Cl)cc1Cl,max response,[1],1.12%
same,max response,[3],3.66%
same,outcome,[4],inactive
O=[N+]([O-])c1ccc(-c2nc(-c3ccc(F)cc3)c(-c3ccncc3)[nH]2)cc1,outcome,[1],inactive
same,max response,[2],-22.5%
O=C1Nc2ccccc2C1(c1ccc(O)cc1)c1ccc(O)cc1,Potency,[1],23.7 µM (active)
same,max response,[2],-55.1%
COC(=O)C1=C(C)NC(C)=C(C(=O)OCCc2ccc(N3CCN(C(c4ccccc4)c4ccccc4)CC3)cc2)C1c1cccc([N+](=O)[O-])c1 (stereo unspecified),max response,[1],-8.49%
same,outcome,[2],inactive
CCC(=O)Oc1ccc2c(c1)CC[C@@H]1[C@@H]2CC[C@@]2(C)[C@H]1C[C@@H](OC(=O)CC)[C@@H]2OC(=O)CC,max response,[1],-3.71%
same,max response,[2],-1.68%
CO[C@@H]1[C@@H](OC)[C@H](C)[C@@](O)(CC(=O)O)O[C@H]1[C@H](C)[C@H]1O[C@@]2(CC[C@@](C)([C@H]3CC[C@@](C)([C@@H]4O[C@@H]([C@H]5O[C@](C)(O)[C@H](C)C[C@@H]5C)C[C@@H]4OC4C[C@H](OC)[C@@H](OC)[C@H](C)O4)O3)O2)C[C@H](O)[C@H]1C (stereo partly specified),Potency,[1],0.944 µM (active)
same,Potency,[3],0.237 µM (active)
same,Potency,[4],16.4 µM (active)
CN(C)CCOC(c1ccccc1)c1ccc(Br)cc1 (stereo unspecified),max response,[1],-20.9%
same,max response,[2],1.11%
CC(C)(C)c1ccc(C(=O)CCCCl)cc1,outcome,[1],inactive
same,max response,[2],3.33%
COc1cc2nc(Cl)nc(N)c2cc1OC,outcome,[1],inactive
same,max response,[2],0.108%
CN(C)C(=O)CNC(=O)Cc1ccccc1,max response,[1],-7.63%
same,max response,[3],-9.26%
same,outcome,[4],inactive
CCCC(=O)O[C@]1(C(=O)CCl)[C@@H](C)C[C@H]2[C@@H]3CCC4=CC(=O)C=C[C@]4(C)[C@@]3(F)C(=O)C[C@@]21C,max response,[1],-8.55%
same,max response,[2],-2.69%
CC(C)Cc1ccc(C(C)C(=O)OCc2ccccn2)cc1 (stereo unspecified),max response,[1],-2.57%
same,outcome,[2],inactive
CC(=O)Oc1ccc(C2(c3ccc(OC(C)=O)cc3)Oc3ccccc3NC2=O)cc1,Potency,[1],8.41 µM (active)
same,Potency,[3],7.5 µM (active)
same,Potency,[4],18.4 µM (active)
CCC(CN)=C(c1ccccc1)c1ccccc1,outcome,[1],inactive
same,max response,[2],1.4%
Cc1c(C)c2c(c(C)c1OC(=O)CCC(=O)OCCO)CC[C@@](C)(CCC[C@H](C)CCC[C@H](C)CCCC(C)C)O2,max response,[1],-109%
same,max response,[4],-31.1%
CCCCNc1ccc(C(=O)OCCN(CC)CC)cc1,max response,[1],-6.06%
same,max response,[2],-28.3%
same,max response,[4],-0.138%
O=C(Nc1ccc(Cl)cc1)Nc1ccc(Cl)c(C(F)(F)F)c1,max response,[3],-107%
Nc1cccc2c(N)cccc12,Potency,[3],34.4 µM (active)
same,outcome,[2],inactive
same,max response,[4],15.8%
CCN1C(=O)c2ccccc2C1Nc1ccc(OCCN2CCCCC2)cc1 (stereo unspecified),max response,[1],-2.5%
same,max response,[2],-6.62%
same,outcome,[4],inactive
